Measured values reported in PubChem BioAssay (Tox21).
Inconclusive results are not listed. Where a call stands in place of a potency, no number is given. Unmarked numbers belong to inactive results. Activity calls are given as the source filed them. Unless noted, the call rests on the fitted dose curve; in most records, active means well fitted curve in the direction sought with a large enough effect in the repeat runs; inconclusive means weak or mixed curves; inactive means no such curve, though single readings can be large; an effect the other way counts as inactive or inconclusive.

How the values were obtained:
[1] = molecular target: Retinoic acid receptor RXR-alpha (Homo sapiens) (UniProt P19793); experiment: qHTS assay to identify small molecule agonists of the RXR signaling pathway (AID 1159527; calls by dose curve; further: nearly all actives have a fitted effect of over 35% in size; further: potency means the concentration at half of the fitted maximal effect)
Retinoic acid receptor RXR-alpha (Homo sapiens), sequence (P19793 whole entry, looked up): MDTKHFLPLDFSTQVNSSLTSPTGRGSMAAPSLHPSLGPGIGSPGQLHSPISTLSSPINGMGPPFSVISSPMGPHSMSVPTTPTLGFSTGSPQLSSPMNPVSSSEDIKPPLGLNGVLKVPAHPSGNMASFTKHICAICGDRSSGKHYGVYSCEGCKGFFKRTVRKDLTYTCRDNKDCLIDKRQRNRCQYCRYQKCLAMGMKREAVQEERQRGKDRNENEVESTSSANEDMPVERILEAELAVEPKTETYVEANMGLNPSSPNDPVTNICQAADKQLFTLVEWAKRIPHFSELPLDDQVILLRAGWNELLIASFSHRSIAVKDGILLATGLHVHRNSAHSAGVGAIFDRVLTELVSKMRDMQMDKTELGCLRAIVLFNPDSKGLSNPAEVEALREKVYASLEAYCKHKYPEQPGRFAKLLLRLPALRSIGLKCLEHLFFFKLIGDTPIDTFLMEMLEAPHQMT
Outline: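 Agonist mode; 9-cis retinoic acid positive control. HEK 293T UAS-bla reporter cells, 2% charcoal-stripped FBS, 16 hr compound exposure at 37 C/5% CO2. LiveBLAzer B/G FRET substrate 2 hr RT; ex 405, em 460/530 nm.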

[2] = qHTS assay to identify small molecule agonists of the RXR signaling pathway - cell viability counter screen (AID 1159529); further: series mostly up to about 77 µM; nearly all actives have a fitted effect of over 50% in size
Outline: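 Luminescence from CellTiter-Glo (30 min, RT) measured viability in the same wells as the beta-lactamase reporter readout. Cells: GeneBLAzer RXR-alpha HEK 293T, 2% charcoal-stripped FBS. Compound exposure 16 hr, 37 C.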

[3] = qHTS assay to identify small molecule antagonists of the retinoid acid receptor (RAR) signaling pathway - cell viability counter screen (AID 1159551); further: nearly all actives have a fitted effect of over 35% in size
Outline: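 Cytotoxicity counter screen in C3RL4 cells: 6 h compound exposure with 1 uM retinol (final), viability from cellular ATP by luminescence.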

[4] = qHTS assay to identify small molecule antagonists of the retinoic acid receptor (RAR) signaling pathway (AID 1159552; further: nearly all actives have a fitted effect of over 50% in size)
Outline: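 Luminescence from a RARE luciferase reporter in C3RL4 cells served as read-out. Cells received compounds together with 1 uM final retinol and incubated 6 hr at 37 C before detection reagent was added for 30 min at room temperature.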

[5] = qHTS assay to identify small molecule antagonists of the estrogen related receptor (ERR) signaling pathway from Tox21 library - cell viability counter screen (AID 1224834); further: nearly all actives have a fitted effect of over 30% in size
Outline: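 Cytotoxicity of test substances is gauged in the same ERR cells used for the antagonist screen, after 17.5 h of compound treatment at 37 C, by CellTiter-Fluor fluorescence measured after 30 min.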

[6] = molecular target: Luciferin 4-monooxygenase (Photinus pyralis) (UniProt P08659); experiment: qHTS assay to identify small molecule inhibitors of firefly luciferase (AID 1224835); further: series mostly up to about 120 µM; nearly all actives have a fitted effect of over 25% in size
Luciferin 4-monooxygenase (Photinus pyralis), sequence (P08659 whole entry, looked up): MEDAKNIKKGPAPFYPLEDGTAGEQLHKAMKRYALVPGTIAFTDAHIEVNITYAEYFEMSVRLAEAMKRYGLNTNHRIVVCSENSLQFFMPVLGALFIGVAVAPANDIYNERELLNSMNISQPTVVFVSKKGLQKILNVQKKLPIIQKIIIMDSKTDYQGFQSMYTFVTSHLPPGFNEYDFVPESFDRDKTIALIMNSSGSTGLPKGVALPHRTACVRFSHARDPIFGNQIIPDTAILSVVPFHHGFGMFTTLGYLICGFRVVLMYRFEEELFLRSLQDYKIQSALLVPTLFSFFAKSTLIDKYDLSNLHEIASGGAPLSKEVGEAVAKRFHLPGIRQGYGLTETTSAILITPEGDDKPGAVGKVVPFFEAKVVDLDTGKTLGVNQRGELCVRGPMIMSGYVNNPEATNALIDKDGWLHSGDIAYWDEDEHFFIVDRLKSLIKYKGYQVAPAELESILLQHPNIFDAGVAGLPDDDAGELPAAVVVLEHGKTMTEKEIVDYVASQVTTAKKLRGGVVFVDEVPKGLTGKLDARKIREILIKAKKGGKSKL
Outline: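 Inhibition of purified Photinus luciferase is measured by luminescence. Substrate levels (D-luciferin, ATP) sit at their KM values. Each compound is tested in a concentration series.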

[7] = qHTS assay to identify small molecule agonists of the constitutive androstane receptor (CAR) signaling pathway - cell viability counter screen (AID 1224836); further: series mostly up to about 92 µM; nearly all actives have a fitted effect of over 45% in size
Outline: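 Viability read-out: CellTiter-Fluor fluorescence after 23 h compound exposure at 37 C/5% CO2 in double-stable HepG2-CYP2B6-hCAR cells, with PK11195 present at 0.75 uM final; compounds tested in 15-point titration.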

[8] = qHTS assay to identify small molecule antagonists of the constitutive androstane receptor (CAR) signaling pathway - cell viability counter screen (AID 1224837); further: series mostly up to about 92 µM; nearly all actives have a fitted effect of over 45% in size
Outline: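 Multiplexed cytotoxicity read-out for the CAR antagonist screen: double-stable HepG2-CYP2B6-hCAR cells co-treated with 50 nM CITCO (final) and compound over 15 concentrations, incubated 23 hr, then assessed by CellTiter-Fluor fluorescence.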

[9] = molecular target: Nuclear receptor subfamily 1 group I member 3 (Homo sapiens) (UniProt Q14994); experiment: qHTS assay to identify small molecule antagonists of the constitutive androstane receptor (CAR) signaling pathway (AID 1224838); further: nearly all actives have a fitted effect of over 40% in size
Nuclear receptor subfamily 1 group I member 3 (Homo sapiens), sequence (Q14994 whole entry, looked up): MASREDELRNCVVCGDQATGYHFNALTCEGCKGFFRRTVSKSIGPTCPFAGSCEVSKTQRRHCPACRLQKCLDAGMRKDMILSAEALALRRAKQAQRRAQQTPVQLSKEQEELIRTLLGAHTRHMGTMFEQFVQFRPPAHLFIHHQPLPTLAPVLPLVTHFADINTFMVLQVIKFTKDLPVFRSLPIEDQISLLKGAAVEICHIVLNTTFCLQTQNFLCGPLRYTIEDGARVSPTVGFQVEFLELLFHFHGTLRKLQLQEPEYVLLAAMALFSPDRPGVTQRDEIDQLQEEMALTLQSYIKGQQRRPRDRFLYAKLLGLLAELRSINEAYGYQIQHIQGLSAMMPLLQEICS
Outline: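 Compounds were titrated across 15 concentrations onto HepG2 cells double-stably expressing hCAR and a CYP2B6-2.2kb reporter, together with 50 nM CITCO (final). After 24 h at 37 C, luciferase activity was measured by luminescence.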

[10] = qHTS assay to identify small molecule antagonists of the estrogen related receptor signaling pathway with the pleiotropic PPARgamma coactivator (PGC) from Tox21 10K library (AID 1224841; call rule not given here; further: series mostly up to about 92 µM; actives are mostly falling curves and most rising ones were filed inactive; nearly all actives have a fitted effect of over 50% in size)
Outline: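 Antagonism in this quantitative HTS is taken from loss of luciferase signal in PGC/ERR cells. Cells (2,000/well) are treated with compounds in DMSO after a 6 h settling period and read by One-Glo luminescence after 18 h.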

[11] = qHTS assay to identify small molecule agonists of the estrogen related receptor signaling pathway with the pleiotropic PPARgamma coactivator (PGC) from Tox21 10K library (AID 1224842); further: nearly all actives have a fitted effect of over 15% in size
Outline: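 Luminescence from One-Glo (30 min, room temperature) measured after PGC/ERR cells had 18 h at 37 C with pinned compound (23 nL in DMSO). Cells had been seeded at 2,000 per well and pre-incubated 6 h.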

[12] = molecular target: Thyrotropin receptor (Homo sapiens) (UniProt P16473); experiment: qHTS assay to identify small molecule agonists of the thyroid stimulating hormone receptor (TSHR) signaling pathway (AID 1224843; calls by dose curve; further: nearly all actives have a fitted effect of over 45% in size; further: potency means the concentration at half of the fitted maximal effect)
Thyrotropin receptor (Homo sapiens), sequence (P16473 whole entry, looked up): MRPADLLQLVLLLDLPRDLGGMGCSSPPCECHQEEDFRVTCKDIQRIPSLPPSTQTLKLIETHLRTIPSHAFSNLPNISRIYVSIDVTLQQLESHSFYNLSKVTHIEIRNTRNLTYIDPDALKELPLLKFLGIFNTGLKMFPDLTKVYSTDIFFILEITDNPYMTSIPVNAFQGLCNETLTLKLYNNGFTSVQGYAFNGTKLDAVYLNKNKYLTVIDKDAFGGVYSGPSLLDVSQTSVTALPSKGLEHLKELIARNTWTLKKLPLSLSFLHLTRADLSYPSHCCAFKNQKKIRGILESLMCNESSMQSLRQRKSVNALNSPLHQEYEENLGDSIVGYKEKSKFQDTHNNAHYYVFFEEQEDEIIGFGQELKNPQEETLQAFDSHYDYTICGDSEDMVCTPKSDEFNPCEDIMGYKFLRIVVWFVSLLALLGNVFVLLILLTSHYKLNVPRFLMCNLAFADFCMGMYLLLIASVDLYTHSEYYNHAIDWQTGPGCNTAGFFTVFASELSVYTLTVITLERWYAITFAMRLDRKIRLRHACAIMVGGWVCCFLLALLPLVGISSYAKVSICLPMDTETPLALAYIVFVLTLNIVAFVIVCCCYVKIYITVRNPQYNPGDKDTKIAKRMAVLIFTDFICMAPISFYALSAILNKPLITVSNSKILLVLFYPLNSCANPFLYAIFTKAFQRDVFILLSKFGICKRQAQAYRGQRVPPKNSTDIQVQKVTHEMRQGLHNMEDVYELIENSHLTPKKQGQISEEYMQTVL
Outline: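 Screening of the Tox21 10K collection used HEK293 cells engineered with TSHR at 800 cells per well. After a 30-min room-temperature compound exposure, HTRF cAMP reagents were added and fluorescence recorded 1 h later.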

[13] = qHTS assay to identify small molecule agonists of the hypoxia (HIF-1) signaling pathway - cell viability counter screen (AID 1224844; calls by dose curve; further: nearly all actives have a fitted effect of over 50% in size)
Outline: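 Tox21 10K compounds were added to HRE-bla ME-180 cells (0.5% dialyzed FBS) and incubated 17 hrs at 37C; ATP-based CellTiter-Glo luminescence then reported cell viability in the same wells.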

[14] = qHTS assay to identify small molecule agonists of H2AX (AID 1224845; active means well fitted activation curve with a large enough effect in the signal ratio in the repeat runs, not every such curve was filed as active; the % refers to the signal ratio)
Outline: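 Phospho-H2AX Ser139 measured by HTRF (ex 320 nm; em 665 and 620 nm) after 24 hr antibody incubation. Compounds, 15 concentrations, 0.76% DMSO, were applied to CHO-K1 cells for 3hr at 37C before lysis.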

[15] = qHTS assay to identify small molecule antagonists of the estrogen related receptor signaling pathway with the pleiotropic PPARgamma coactivator (PGC) from Tox21 10K library - cell viability counter screen (AID 1224840; active means well fitted cell-killing curve with a large enough effect in the repeat runs, not every such curve was filed as active; further: nearly all actives have a fitted effect of over 40% in size)
Outline: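 Step one, plate 2,000 PGC/ERR cells per well; step two, incubate 6 h at 37 C/5% CO2; step three, pin-transfer compounds; step four, incubate 17.5 h; step five, add CellTiter-Fluor and read fluorescence after 30 min.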

[16] = molecular target: Nuclear receptor subfamily 1 group I member 3 (Homo sapiens) (UniProt Q14994); experiment: qHTS assay to identify small molecule agonists of the constitutive androstane receptor (CAR) signaling pathway (AID 1224839);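 further: HepG2 cells stably carrying human CAR and a CYP2B6 luciferase reporter; series mostly up to about 92 µM; nearly all actives have a fitted effect of over 15% in size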
Outline: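 Luminescence read-out (ONE-Glo, 30 min, room temperature) from double-stable HepG2-CYP2B6-hCAR cells exposed 24 h to 15-point compound series in presence of 0.75 uM PK11195 final.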

[17] = qHTS assay to identify small molecule agonists of the retinoic acid receptor (RAR) signaling pathway (AID 1159553)
Outline: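 Agonist activity was scored in C3RL4 cells bearing a retinoic acid response element luciferase construct. Cells were treated with compounds for 6 hr at 37 C, and luciferase signal was measured as luminescence.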

Structure (SMILES)	Potency [1]	outcome [2]	outcome [3]	outcome [4]	Potency [5]	Potency [6]	Potency [7]	Potency [8]	outcome [9]	Potency [10]	outcome [11]	Potency [12]	outcome [13]	outcome [14]	outcome [15]	Potency [16]	Potency [17]
CCCCCCCCC1CCC(=O)O1 (centres undefined)	inactive	inactive	inactive	inactive	inactive	inactive	inactive	inactive	inactive	inactive	inactive	inactive	inactive	inactive			
CCCCCCN	inactive	inactive	inactive	inactive	inactive	inactive	inactive	inactive					inactive	inactive	inactive		
CCCOC(=O)C(C)O (centres undefined)	inactive	inactive	inactive	inactive	inactive	inactive	inactive	inactive	inactive			inactive	inactive	inactive	inactive		
COCCc1ccc(OCC2CO2)cc1 (centres undefined)	inactive	inactive	inactive	inactive	inactive	inactive	inactive	inactive	inactive			inactive	inactive	inactive	inactive	inactive	
NS(=O)(=O)c1cc2c(cc1Cl)CN(C1CCCCC1)C2=O	inactive	inactive	inactive	inactive	inactive	inactive	inactive	inactive	inactive			inactive	inactive	inactive	inactive	inactive	
Nc1ncnc(Nc2ccccc2)n1	inactive	inactive	inactive	inactive	inactive	inactive	inactive	inactive	inactive				inactive	inactive	inactive		
Cc1cccc2nccnc12	inactive	inactive	inactive	inactive	inactive	inactive	inactive	inactive				inactive	inactive	inactive			
COC(=O)CCCCCCCC(=O)OC	inactive	inactive	inactive	inactive	inactive	inactive	inactive	inactive	inactive	inactive	inactive		inactive	inactive	inactive		
CCCCOCCOC(=O)COc1nc(Cl)c(Cl)cc1Cl	inactive	inactive	inactive	inactive	inactive	inactive	inactive	inactive		inactive	inactive			inactive	inactive		
O=C(O)c1cc(Br)c(O)c(Br)c1	inactive	inactive	inactive	inactive	inactive	inactive	inactive	inactive		inactive	inactive		inactive		inactive		
N[C@@H](CCC(=O)Nc1ccc([N+](=O)[O-])cc1)C(=O)O	inactive	inactive	inactive	inactive		inactive			inactive	inactive	inactive			inactive	inactive	inactive	inactive
O=C(O)C(=O)Cc1ccccc1	inactive	inactive	inactive	inactive	inactive		inactive	inactive	inactive			30.6 µM (active)	inactive	inactive	inactive	inactive	
CCOC(=O)CC(=O)c1ccccc1	inactive	inactive	inactive	inactive	inactive	inactive	inactive	inactive	inactive			inactive	inactive	inactive	inactive	inactive	
CC(COC(C)(C)C)OCCCO (centres undefined)	11 µM (active)	inactive	inactive	inactive		inactive	inactive	inactive	inactive	inactive	inactive	inactive	inactive	inactive	inactive	inactive	inactive
CC(CC=O)CCCC(C)(C)O (centres undefined)	inactive	inactive	inactive	inactive	inactive	inactive	inactive	inactive		inactive	inactive		inactive	inactive	inactive		
CC[C@H](C)C(=O)O[C@H]1C[C@H](O)C=C2C=C[C@H](C)[C@H](CC[C@@H](O)C[C@@H](O)CC(=O)O)[C@H]21	inactive	inactive	inactive	inactive	inactive	inactive	inactive	inactive						inactive	inactive		
CC1=C(C(=O)O)N2C(=O)[C@@H](NC(=O)[C@H](N)c3ccc(O)cc3)[C@H]2SC1	inactive	inactive	inactive	inactive	inactive		inactive	inactive	inactive				inactive	inactive	inactive	inactive	
O=C1CCCC(=O)O1	inactive	inactive	inactive	inactive	inactive	inactive	inactive	inactive	inactive			inactive	inactive	inactive	inactive	inactive	
CCOCCOCCOCC	inactive	inactive	inactive	inactive	inactive	inactive	inactive	inactive	inactive				inactive	inactive	inactive	inactive	
